Results filed as inconclusive are left out. Active and inactive are the calls of the source. Calls follow the shape of the dose curve; as a rule, active = well fitted curve in the direction sought with a large enough effect; inconclusive = small, poorly fitted or top-dose-only effect, or another doubt; inactive = no such curve, though single readings can be large; an effect the other way counts as inactive or inconclusive.
Legend:
[1] = Quantitative High-Throughput drug screen in 47 multiple myeloma cell lines against the NCATS MIPE library collection: KMM1_JCRB cell viability assay (AID 1918960); also: nearly all actives have a fitted effect of over 30% in size;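 as to viability (% of DMSO): 100% = DMSO-treated cells and 0% = medium-only wells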
Method in brief: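 Here, 48 h treatment with MIPE 4.0 agents at 37 °C preceded an ATP luminescence read. Plating density was 500 cells per well.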

[2] = Quantitative High-Throughput drug screen in 47 multiple myeloma cell lines against the NCATS MIPE library collection: Karpas417_ECACC cell viability assay (AID 1918961); conditions: Karpas417 myeloma viability, CellTiter-Glo ATP luminescence, 48 h; viability (% of DMSO): at 45.8 µM (top of the series)
Method in brief: (§1)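 Steps: seed 500 cells per well; pin-transfer MIPE 4.0 library; incubate 48 h at 37C, 5% CO2, humidified; add CellTiter-Glo, 5 min room temperature; read luminescence.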

[3] = Quantitative High-Throughput drug screen in 47 multiple myeloma cell lines against the NCATS MIPE library collection: KHM11_PLB cell viability assay (AID 1918962); also: nearly all actives have a fitted effect of over 35% in size
Method in brief: (§2)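 Luminescent ATP measurement with CellTiter-Glo gives viability, scaled between DMSO-only wells (100%) and media-only wells (0%). Cells, 500 per well, faced library compounds for 48 hours at 37C.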

[4] = Quantitative High-Throughput drug screen in 47 multiple myeloma cell lines against the NCATS MIPE library collection: INA6_PLB cell viability assay (AID 1918965; also: nearly all actives have a fitted effect of over 55% in size)
Method in brief: as §1

[5] = Quantitative High-Throughput drug screen in 47 multiple myeloma cell lines against the NCATS MIPE library collection: JJN3_DSMZ cell viability assay (AID 1918966; also: nearly all actives have a fitted effect of over 50% in size)
Method in brief: (§3)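 Approved and investigational drugs from MIPE 4.0 were added by pin tool to 500 cells per well. After 48 hours at 37C, ATP-based CellTiter-Glo luminescence indicated remaining viability.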

[6] = Quantitative High-Throughput drug screen in 47 multiple myeloma cell lines against the NCATS MIPE library collection: H1112_PLB cell viability assay (AID 1918967; also: nearly all actives have a fitted effect of over 30% in size)
Method in brief: as §3

[7] = Quantitative High-Throughput drug screen in 47 multiple myeloma cell lines against the NCATS MIPE library collection: KMS27_JCRB cell viability assay (AID 1918970); conditions: KMS27 myeloma cells, CellTiter-Glo ATP viability, 48 h; viability (% of DMSO): at 45.8 µM (top of the series); also: nearly all actives have a fitted effect of over 30% in size
Method in brief: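 Myeloma cells (500 per well) were exposed to MIPE 4.0 compounds for 48 h at 37 °C, 5% CO2; viability was read as ATP luminescence with CellTiter-Glo, normalized to DMSO-only (100%) and media-only (0%) wells.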

[8] = Quantitative High-Throughput drug screen in 47 multiple myeloma cell lines against the NCATS MIPE library collection: JIM3_ECACC cell viability assay (AID 1918963; also: nearly all actives have a fitted effect of over 35% in size)
Method in brief: as §2

[9] = Quantitative High-Throughput drug screen in 47 multiple myeloma cell lines against the NCATS MIPE library collection: JIM1_ECACC cell viability assay (AID 1918964)
Method in brief: as §3

[10] = Quantitative High-Throughput drug screen in 47 multiple myeloma cell lines against the NCATS MIPE library collection: Karpas25_ECACC cell viability assay (AID 1918968; also: nearly all actives have a fitted effect of over 35% in size)
Method in brief: as §3
Potency is read from the fitted curve at half-maximal effect.

CSc1cccc(Nc2ncc3cc(-c4c(Cl)cccc4Cl)c(=O)n(C)c3n2)c1
active: Potency [1] 0.059 µM | Potency [2] 0.0264 µM | Potency [3] 0.0332 µM | Potency [4] 0.059 µM | Potency [5] 3.32 µM | Potency [7] 0.0662 µM
inactive: Potency [6]

C[C@@H]1O[C@@H](O[C@H]2CC[C@@]3(C)[C@H](CC[C@@H]4[C@H]3C[C@@H](O)[C@]3(C)[C@@H](C5=CC(=O)OC5)CC[C@]43O)C2)C[C@H](O)[C@@H]1O[C@H]1C[C@H](O)[C@H](O[C@H]2C[C@H](O)[C@@H](O)[C@@H](C)O2)[C@H](C)O1 (stereo in doubt)
active: Potency [1] 0.0762 µM | Potency [2] 0.152 µM | Potency [3] 0.152 µM | Potency [8] 0.191 µM | Potency [9] 0.0679 µM | Potency [4] 0.171 µM | Potency [5] 0.34 µM | Potency [6] 0.34 µM | Potency [10] 0.241 µM | Potency [7] 0.0959 µM

O=S(=O)(NCCNCC=Cc1ccc(Br)cc1)c1cccc2cnccc12
active: Potency [1] 14.8 µM | Potency [2] 1.32 µM | Potency [3] 9.35 µM | Potency [8] 16.6 µM | Potency [9] 4.18 µM | Potency [4] 7.43 µM | Potency [5] 16.6 µM | Potency [6] 14.8 µM | Potency [10] 9.35 µM | Potency [7] 13.2 µM

Cc1ccc(C(=O)N(CCCN)[C@@H](c2nc3cc(Cl)ccc3c(=O)n2Cc2ccccc2)C(C)C)cc1
inactive: Potency [2] | Potency [9]
active: Potency [1] 0.001 µM | Potency [3] 10.5 µM | Potency [5] 18.7 µM | viability (% of DMSO) [7] 70.3%

CC(=O)Nc1cccc(-n2c(=O)n(C3CC3)c(=O)c3c(Nc4ccc(I)cc4F)n(C)c(=O)c(C)c32)c1
active: Potency [1] 0.0935 µM | Potency [2] 0.0662 µM | Potency [3] 0.0059 µM | Potency [8] 0.187 µM | Potency [4] 0.0418 µM | Potency [6] 0.0469 µM | Potency [10] 1.66 µM

COc1cc(C=CC(=O)O)ccc1O
active: Potency [2] 0.0042 µM
inactive: Potency [1] | Potency [3] | Potency [5] | Potency [7]

Cc1[nH]c(C=C2C(=O)Nc3ccc(S(=O)(=O)N(C)c4cccc(Cl)c4)cc32)c(C)c1C(=O)N1CCN(C)CC1
active: Potency [1] 6.62 µM | Potency [2] 3.72 µM | Potency [3] 18.7 µM | Potency [8] 20.9 µM | Potency [9] 9.35 µM | Potency [4] 11.8 µM | Potency [5] 20.9 µM | Potency [6] 20.9 µM | Potency [10] 7.43 µM | Potency [7] 5.9 µM

Cc1cn([C@@H]2C[C@@H](O)[C@H](CO)O2)c(=O)[nH]c1=O
inactive: Potency [1] | Potency [2] | Potency [3] | Potency [9] | Potency [5] | Potency [6] | Potency [10] | Potency [7]
active: Potency [4] 0.0166 µM

Cc1c(-c2cccc3c(CCCOc4cccc5ccccc45)c(C(=O)O)n(Cc4cccnc4)c23)c(COc2ccc(N3CCN([S+](=O)([O-])N(C)C)CC3)cc2)nn1C
active: Potency [3] 20.9 µM | Potency [4] 16.6 µM | Potency [5] 23.5 µM | Potency [6] 20.9 µM | Potency [10] 20.9 µM
inactive: Potency [1] | Potency [2] | Potency [9] | Potency [7]

Cc1c(C(=O)Nc2ccc(N3C[C@@H](C)O[C@@H](C)C3)nc2)cccc1-c1ccc(OC(F)(F)F)cc1
inactive: Potency [8]
active: Potency [1] 1.18 µM | Potency [2] 1.66 µM | Potency [3] 6.62 µM | Potency [5] 14.8 µM | Potency [6] 7.43 µM | Potency [10] 4.18 µM

COC(=O)Nc1ccc(-c2nc(N3CCOCC3)c3cnn(C4CCN(C(=O)OC)CC4)c3n2)cc1
active: Potency [1] 0.469 µM | Potency [2] 0.059 µM | Potency [3] 0.0833 µM | Potency [4] 0.0935 µM | Potency [5] 0.935 µM | Potency [6] 0.0662 µM | Potency [10] 0.0187 µM | Potency [7] 0.0833 µM

CC(NCCc1ccc(O)cc1)C(O)c1ccc(O)cc1 (centres undefined)
inactive: Potency [2] | Potency [3] | Potency [8] | Potency [9] | Potency [4] | Potency [5] | Potency [6] | Potency [7]
active: Potency [1] 0.132 µM

CN(C)CCOc1ccc(C(=C(CCCl)c2ccccc2)c2ccccc2)cc1
active: Potency [4] 4.18 µM | Potency [5] 23.5 µM
inactive: Potency [1] | Potency [2] | Potency [3] | Potency [9] | Potency [10] | Potency [7]

COc1cc2nc(-c3cc(F)ccc3O)nc(N[C@@H]3CNC[C@@H]3C(C)(C)O)c2cc1OC
active: Potency [1] 4.18 µM | Potency [2] 0.118 µM | Potency [3] 0.0743 µM | Potency [8] 7.43 µM | Potency [9] 1.87 µM | Potency [4] 0.001 µM | Potency [5] 11.8 µM | Potency [6] 14.8 µM | Potency [10] 4.18 µM | Potency [7] 5.9 µM

CN(C)CCOc1ccc(-c2nc(-c3ccc4c(c3)CCC4=NO)c(-c3ccncc3)[nH]2)cc1
active: Potency [1] 14.8 µM | Potency [2] 9.35 µM | Potency [3] 1.32 µM | Potency [8] 23.5 µM | Potency [9] 18.7 µM | Potency [5] 16.6 µM | Potency [6] 23.5 µM | Potency [10] 14.8 µM | Potency [7] 6.62 µM
